# PubChem BioAssay (NCI)
# The panel holds about 79,000 compounds, 15% with a hit somewhere; the sample as a whole holds those more often. Values without a mark were called inactive. Activity calls are given as the source filed them. Cut-off read from the data, not from the text of the source: active = growth inhibition above about 70%; inactive = the rest.
# How the values were obtained:
# [1] = NCI Yeast Anticancer Drug Screen. Data for the rad52 strain (AID 147);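 note: 0% = growth of vehicle-treated control cultures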; conditions: S. cerevisiae rad52 mutant growth inhibition, active compounds read high
# Summary of the method: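 Read-out: growth inhibition versus vehicle-treated controls. Cells were a DNA repair-deficient yeast strain treated with compounds.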
# [2] = NCI Yeast Anticancer Drug Screen. Data for the wt1 strain (AID 149);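 note: 0% = growth of vehicle-treated wt1 cultures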; conditions: S. cerevisiae wt1 strain (SPY 50644) growth inhibition, active compounds read high
# Summary of the method: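 Readout: yeast growth inhibition, normalised to vehicle controls, in the wt1 strain exposed to test compounds.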
# [3] = NCI Yeast Anticancer Drug Screen. Data for the rad50EPP+ strain (AID 151);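 note: 0% = growth of vehicle-treated control cultures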; conditions: S. cerevisiae rad50 mutant strain, active compounds read high
# Summary of the method: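 Growth inhibition read against vehicle controls in rad50EPP+ yeast, a strain altered in DNA damage repair, after compound exposure.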
# [4] = NCI Yeast Anticancer Drug Screen. Data for the mgt1 strain (AID 153); conditions: S. cerevisiae mgt1 mutant growth inhibition, active compounds read high
# Summary of the method: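 mgt1 yeast grown with test compound; read-out is growth inhibition versus vehicle-treated cultures.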
# [5] = NCI Yeast Anticancer Drug Screen. Data for the rad50 strain (AID 155);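 note: 0% = growth of vehicle-only cultures of the same strain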; conditions: S. cerevisiae rad50 strain growth inhibition, active compounds read high
# Summary of the method: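 Compounds were tested on a yeast strain with an engineered DNA damage repair alteration; the reported value is growth inhibition normalised to vehicle treatment.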
# [6] = NCI Yeast Anticancer Drug Screen. Data for the mec2-1 strain (AID 157); conditions: S. cerevisiae mec2-1 strain, active compounds read high
# Summary of the method: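 Yeast mec2-1 mutant treated with compound. Readout: growth inhibition vs vehicle controls.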
# [7] = NCI Yeast Anticancer Drug Screen. Data for the rad14 strain (AID 159);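 note: 0% = growth of vehicle-treated control cultures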; conditions: S. cerevisiae rad14 strain growth inhibition, active compounds read high
# Summary of the method: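 Compound-treated yeast with a defined DNA-repair lesion; growth inhibition normalised to vehicle-treated cultures.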
# [8] = NCI Yeast Anticancer Drug Screen. Data for the sgs1 mgt1 strain (AID 161);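 note: 0% = growth of cultures given vehicle only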; conditions: S. cerevisiae sgs1 mgt1 strain, active compounds read high
# Summary of the method: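 Genetically altered yeast, compound exposure, growth inhibition relative to vehicle.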
# [9] = NCI Yeast Anticancer Drug Screen. Data for the CLN2oe strain (AID 163);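 note: 0% = growth of vehicle-only control cultures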; conditions: S. cerevisiae CLN2oe strain, active compounds read high
# Summary of the method: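 Read-out: yeast growth inhibition, expressed relative to vehicle-only controls. The strain bears an engineered cell-cycle alteration.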
# [10] = NCI Yeast Anticancer Drug Screen. Data for the cln2 rad14 strain (AID 165);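 note: 0% = growth equal to vehicle treated cultures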; conditions: S. cerevisiae cln2 rad14 strain, active compounds read high
# Summary of the method: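 cln2 rad14 yeast strain; compound exposure; growth inhibition read vs vehicle controls.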
# [11] = NCI Yeast Anticancer Drug Screen. Data for the bub3 strain (AID 167); conditions: S. cerevisiae bub3 mutant strain, active compounds read high
# Summary of the method: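 Growth of a checkpoint-deficient yeast mutant is measured after compound exposure. Values represent inhibition relative to vehicle.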
# [12] = NCI Yeast Anticancer Drug Screen. Data for the wt2 strain (AID 169);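 note: 0% = growth of vehicle-treated yeast cultures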; conditions: S. cerevisiae wt2 strain growth inhibition, active compounds read high
# Summary of the method: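 Read-out: growth inhibition versus vehicle-treated control cultures after compound exposure of the yeast strain.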
# [13] = NCI Yeast Anticancer Drug Screen. Data for the mlh1 strain (AID 171);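 note: 0% = growth of vehicle-treated control cultures of the same strain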; conditions: S. cerevisiae mlh1 strain growth inhibition, active compounds read high
# Summary of the method: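 Read-out: growth inhibition versus vehicle controls. Strain: engineered yeast with a defined DNA repair or cell cycle defect, compound-treated.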
# [14] = NCI Yeast Anticancer Drug Screen. Data for the sgs1 strain (AID 173);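 note: 0% = growth of vehicle-only control cultures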; conditions: S. cerevisiae sgs1 mutant, active compounds read high
# Summary of the method: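 Read-out: yeast growth inhibition relative to vehicle controls, following compound exposure of a strain with a defined DNA repair/cell cycle alteration.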
# [15] = NCI Yeast Anticancer Drug Screen. Data for the mlh1 rad18 strain (AID 175); conditions: S. cerevisiae mlh1 rad18 strain growth inhibition, active compounds read high
# Summary of the method: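 Yeast w/ defined DNA-repair lesions; compound exposure; growth vs vehicle controls → % inhibition.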
# [16] = NCI Yeast Anticancer Drug Screen. Data for the rad18 strain (AID 177); conditions: S. cerevisiae rad18 mutant growth inhibition, active compounds read high
# Summary of the method: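 Readout: growth inhibition vs vehicle controls. Cells: genetically altered yeast strain, DNA repair defect.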
# [17] = at 5.0 µM (retest, dose inferred, filed as 0.5)
# [18] = at 50.0 µM (retest, dose inferred, filed as 5.0)
smiles,measurement,setting,value
Cc1oc2ccccc2c(=O)c1Cn1nnc2ccccc21,growth inhibition,[1]; at 1.2 µM,-1%
same,growth inhibition,[1]; at 3.7 µM,-2%
same,growth inhibition,[1]; at 11.0 µM,0%
same,growth inhibition,[1]; at 33.0 µM,9%
same,growth inhibition,[1]; at 100.0 µM,56%
same,growth inhibition,[2]; at 1.2 µM,-2%
same,growth inhibition,[2]; at 3.7 µM,-1%
same,growth inhibition,[2]; at 11.0 µM,-2%
same,growth inhibition,[2]; at 33.0 µM,-6%
same,growth inhibition,[2]; at 100.0 µM,6%
same,growth inhibition,[3]; at 1.2 µM,-1%
same,growth inhibition,[3]; at 3.7 µM,3%
same,growth inhibition,[3]; at 11.0 µM,8%
same,growth inhibition,[3]; at 33.0 µM,17%
same,growth inhibition,[3]; at 100.0 µM,35%
same,growth inhibition,[4]; at 1.2 µM,0%
same,growth inhibition,[4]; at 3.7 µM,2%
same,growth inhibition,[4]; at 11.0 µM,0%
same,growth inhibition,[4]; at 33.0 µM,2%
same,growth inhibition,[4]; at 100.0 µM,26%
same,growth inhibition,[5]; at 1.2 µM,-3%
same,growth inhibition,[5]; at 3.7 µM,-1%
same,growth inhibition,[5]; [17],-20%
same,growth inhibition,[5]; at 11.0 µM,-1%
same,growth inhibition,[5]; at 33.0 µM,13%
same,growth inhibition,[5]; [18],47%
same,growth inhibition,[5]; at 50.0 µM,4.55%
same,growth inhibition,[5]; at 100.0 µM,73% (active)
same,growth inhibition,[6]; at 1.2 µM,-2%
same,growth inhibition,[6]; at 3.7 µM,-3%
same,growth inhibition,[6]; [17],1%
same,growth inhibition,[6]; at 11.0 µM,-2%
same,growth inhibition,[6]; at 33.0 µM,1%
same,growth inhibition,[6]; [18],5%
same,growth inhibition,[6]; at 50.0 µM,14.6%
same,growth inhibition,[6]; at 100.0 µM,36%
same,growth inhibition,[7]; at 1.2 µM,-1%
same,growth inhibition,[7]; at 3.7 µM,-1%
same,growth inhibition,[7]; at 11.0 µM,1%
same,growth inhibition,[7]; at 33.0 µM,8%
same,growth inhibition,[7]; at 100.0 µM,36%
same,growth inhibition,[8]; [17],-1%
same,growth inhibition,[8]; [18],22%
same,growth inhibition,[8]; at 50.0 µM,16.9%
same,growth inhibition,[9]; at 1.2 µM,0%
same,growth inhibition,[9]; at 3.7 µM,0%
same,growth inhibition,[9]; at 11.0 µM,-4%
same,growth inhibition,[9]; at 33.0 µM,-5%
same,growth inhibition,[9]; at 100.0 µM,19%
same,growth inhibition,[10]; [17],9%
same,growth inhibition,[10]; [18],50%
same,growth inhibition,[10]; at 50.0 µM,15.7%
same,growth inhibition,[11]; at 1.2 µM,-1%
same,growth inhibition,[11]; at 3.7 µM,-2%
same,growth inhibition,[11]; [17],3%
same,growth inhibition,[11]; at 11.0 µM,0%
same,growth inhibition,[11]; at 33.0 µM,10%
same,growth inhibition,[11]; [18],41%
same,growth inhibition,[11]; at 50.0 µM,21.9%
same,growth inhibition,[11]; at 100.0 µM,67%
same,growth inhibition,[12]; at 1.2 µM,-2%
same,growth inhibition,[12]; at 3.7 µM,-2%
same,growth inhibition,[12]; at 11.0 µM,-1%
same,growth inhibition,[12]; at 33.0 µM,0%
same,growth inhibition,[12]; at 100.0 µM,32%
same,growth inhibition,[13]; at 1.2 µM,-1%
same,growth inhibition,[13]; at 3.7 µM,-2%
same,growth inhibition,[13]; at 11.0 µM,-2%
same,growth inhibition,[13]; at 33.0 µM,1%
same,growth inhibition,[13]; at 100.0 µM,43%
same,growth inhibition,[14]; at 1.2 µM,0%
same,growth inhibition,[14]; at 3.7 µM,1%
same,growth inhibition,[14]; at 11.0 µM,2%
same,growth inhibition,[14]; at 33.0 µM,12%
same,growth inhibition,[14]; at 100.0 µM,68%
same,growth inhibition,[15]; [17],-1%
same,growth inhibition,[15]; [18],27%
same,growth inhibition,[15]; at 50.0 µM,-11.3%
same,growth inhibition,[16]; at 1.2 µM,-2%
same,growth inhibition,[16]; at 3.7 µM,-2%
same,growth inhibition,[16]; at 11.0 µM,1%
same,growth inhibition,[16]; at 33.0 µM,15%
same,growth inhibition,[16]; at 100.0 µM,55%
O=C1Oc2ccccc2C(=O)/C1=C/N1C(=O)N/C(=C\c2ccccc2Br)C1=O,growth inhibition,[1]; at 1.2 µM,1%
same,growth inhibition,[1]; at 3.7 µM,4%
same,growth inhibition,[1]; at 11.0 µM,13%
same,growth inhibition,[1]; at 33.0 µM,43%
same,growth inhibition,[1]; at 100.0 µM,91% (active)
same,growth inhibition,[2]; at 1.2 µM,4%
same,growth inhibition,[2]; at 3.7 µM,7%
same,growth inhibition,[2]; at 11.0 µM,8%
same,growth inhibition,[2]; at 33.0 µM,18%
same,growth inhibition,[2]; at 100.0 µM,55%
same,growth inhibition,[3]; at 1.2 µM,-2%
same,growth inhibition,[3]; at 3.7 µM,1%
same,growth inhibition,[3]; at 11.0 µM,6%
same,growth inhibition,[3]; at 33.0 µM,21%
same,growth inhibition,[3]; at 100.0 µM,57%
same,growth inhibition,[4]; at 1.2 µM,0%
same,growth inhibition,[4]; at 3.7 µM,1%
same,growth inhibition,[4]; at 11.0 µM,7%
same,growth inhibition,[4]; at 33.0 µM,25%
same,growth inhibition,[4]; at 100.0 µM,96% (active)
same,growth inhibition,[5]; at 1.2 µM,-2%
same,growth inhibition,[5]; at 3.7 µM,-11%
same,growth inhibition,[5]; [17],-6%
same,growth inhibition,[5]; at 11.0 µM,-3%
same,growth inhibition,[5]; at 33.0 µM,40%
same,growth inhibition,[5]; [18],54%
same,growth inhibition,[5]; at 50.0 µM,91.9% (active)
same,growth inhibition,[5]; at 100.0 µM,95% (active)
same,growth inhibition,[6]; at 1.2 µM,1%
same,growth inhibition,[6]; at 3.7 µM,1%
same,growth inhibition,[6]; [17],-15%
same,growth inhibition,[6]; at 11.0 µM,7%
same,growth inhibition,[6]; at 33.0 µM,27%
same,growth inhibition,[6]; [18],5%
same,growth inhibition,[6]; at 50.0 µM,56.1%
same,growth inhibition,[6]; at 100.0 µM,86% (active)
same,growth inhibition,[7]; at 1.2 µM,1%
same,growth inhibition,[7]; at 3.7 µM,2%
same,growth inhibition,[7]; at 11.0 µM,13%
same,growth inhibition,[7]; at 33.0 µM,59%
same,growth inhibition,[7]; at 100.0 µM,97% (active)
same,growth inhibition,[8]; [17],-3%
same,growth inhibition,[8]; [18],17%
same,growth inhibition,[8]; at 50.0 µM,89.7% (active)
same,growth inhibition,[9]; at 1.2 µM,-3%
same,growth inhibition,[9]; at 3.7 µM,4%
same,growth inhibition,[9]; at 11.0 µM,14%
same,growth inhibition,[9]; at 33.0 µM,33%
same,growth inhibition,[9]; at 100.0 µM,56%
same,growth inhibition,[10]; [17],15%
same,growth inhibition,[10]; [18],13%
same,growth inhibition,[10]; at 50.0 µM,39.5%
same,growth inhibition,[11]; at 1.2 µM,0%
same,growth inhibition,[11]; at 3.7 µM,-1%
same,growth inhibition,[11]; [17],7%
same,growth inhibition,[11]; at 11.0 µM,6%
same,growth inhibition,[11]; at 33.0 µM,29%
same,growth inhibition,[11]; [18],33%
same,growth inhibition,[11]; at 50.0 µM,94.5% (active)
same,growth inhibition,[11]; at 100.0 µM,83% (active)
same,growth inhibition,[12]; at 1.2 µM,1%
same,growth inhibition,[12]; at 3.7 µM,2%
same,growth inhibition,[12]; at 11.0 µM,6%
same,growth inhibition,[12]; at 33.0 µM,33%
same,growth inhibition,[12]; at 100.0 µM,96% (active)
same,growth inhibition,[13]; at 1.2 µM,0%
same,growth inhibition,[13]; at 3.7 µM,5%
same,growth inhibition,[13]; at 11.0 µM,12%
same,growth inhibition,[13]; at 33.0 µM,43%
same,growth inhibition,[13]; at 100.0 µM,97% (active)
same,growth inhibition,[14]; at 1.2 µM,2%
same,growth inhibition,[14]; at 3.7 µM,5%
same,growth inhibition,[14]; at 11.0 µM,14%
same,growth inhibition,[14]; at 33.0 µM,54%
same,growth inhibition,[14]; at 100.0 µM,96% (active)
same,growth inhibition,[15]; [17],4%
same,growth inhibition,[15]; [18],52%
same,growth inhibition,[15]; at 50.0 µM,95.5% (active)
same,growth inhibition,[16]; at 1.2 µM,-1%
same,growth inhibition,[16]; at 3.7 µM,1%
same,growth inhibition,[16]; at 11.0 µM,6%
same,growth inhibition,[16]; at 33.0 µM,51%
same,growth inhibition,[16]; at 100.0 µM,94% (active)
